Here are results for nine compounds from PubChem BioAssay (NCATS).

The test system of one assay is W2. Description: qHTS profiling for inhibitors of Plasmodium falciparum proliferation (AID 504749). Further: nearly all actives have a fitted effect of over 60% in size. Further: potency means the concentration at half of the fitted maximal effect. The conditions noted are these: P. falciparum in erythrocytes, SYBR Green DNA, 72 h; series mostly up to 28.7 µM. The essentials: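 Infected RBCs, 0.3% parasitemia/2.5% Hct final; cpd 72 h, 37 C, 5% CO2; lysis buffer with saponin/triton/SYBR Green I, o/n RT dark; FI 485/535; norm. to artemisinin (0.29 uM) and DMSO.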
(In general: Quantitative high-throughput screening tests each substance at several concentrations.)

In another assay the test system is HEK293. The assay can be described thus: Cytotoxic Profiling of Annotated Libraries Using Quantitative High-Throughput Screening (AID 1296008). Further: nearly all actives have a fitted effect of over 60% in size. Further: potency means the concentration at half of the fitted maximal effect. On max response: on the % scale 0 is the no-effect control and ±100 the full control effect. To be noted: Five cell lines viability, CellTiter-Glo ATP luminescence, 48-72 h; max response: hits give low values. Summed up:
(§1)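 Cytotoxicity was measured as CellTiter-Glo ATP luminescence, read after 10 min at room temperature. Compound treatment of the cells lasted 48 or 72 hr at 37 degrees Celsius in a qHTS format.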
On the technique in general: In ATP-based viability assays light output follows the ATP content of the culture.

A further assay concerns HaCat. The assay is described as above. To be noted: Five cell lines viability, CellTiter-Glo ATP luminescence, 48-72 h; max response: hits give low values. The essentials:
as §1

A further assay has as its system KB-3-1. The description is as above. To be noted: Five cell lines viability, CellTiter-Glo ATP luminescence, 48-72 h; max response: hits give low values. Summed up:
as §1

Assay [1] relates to NIH3T3. The description is as above. The conditions noted are these: Five cell lines viability, CellTiter-Glo ATP luminescence, 48-72 h; max response: hits give low values. Summed up: as §1
A further assay deals with MCC-13. Description: qHTS assay to identify novel small-molecules to repurpose for Merkel cell carcinoma treatment (AID 1296009). Further: nearly all actives have a fitted effect of over 60% in size. Further: potency means the concentration at half of the fitted maximal effect. To be noted: MCC and control cell lines, CellTiter-Glo viability, 72 h; series mostly up to 46 µM. Summed up:
(§2)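 72 hr, 37 degree celsius; NPC 8-pt / MIPE 11-pt dose response; compound pinned in DMSO; CellTiter-Glo, 10 min RT, luminescence; normalized to no-cell and DMSO controls.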

Another assay concerns MCC-26. The description is as above. To be noted: MCC and control cell lines, CellTiter-Glo viability, 72 h; series mostly up to 46 µM. Summed up:
as §2

The next assay concerns MKL-1. The description is as above. The conditions noted are these: MCC and control cell lines, CellTiter-Glo viability, 72 h; series mostly up to 46 µM. Summed up:
as §2

Another assay relates to MKL-2. The description is as above. The conditions noted are these: MCC and control cell lines, CellTiter-Glo viability, 72 h; series mostly up to 46 µM. Summed up: as §2
The subject of another assay is UISO. The assay is described as above. To be noted: MCC and control cell lines, CellTiter-Glo viability, 72 h; series mostly up to 46 µM. The essentials: as §2
The test system of a further assay is WaGa. Described as above. The conditions noted are these: MCC and control cell lines, CellTiter-Glo viability, 72 h; series mostly up to 46 µM. Summed up: as §2
The subject of the next assay is C33A. Description: Primary qHTS to identify gynecologic anti-cancer compounds using libraries of approved drugs and bioactive compounds (AID 1345084). Further: on the % scale 0 is the no-effect control and ±100 the full control effect; nearly all actives have a fitted effect of over 55% in size. The conditions noted are these: Gynecologic cancer cell panel viability, ATPlite luminescence, 48 h; series mostly up to 57.5 µM. Summed up: (§3)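 Five-concentration response, 48 h; readout is ATP-driven luciferase luminescence.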

Another assay relates to CAOV3. The assay is described as above. To be noted: Gynecologic cancer cell panel viability, ATPlite luminescence, 48 h; series mostly up to 57.5 µM. Summed up:
as §3

Another assay concerns CASKI. Described as above. The conditions noted are these: Gynecologic cancer cell panel viability, ATPlite luminescence, 48 h; series mostly up to 57.5 µM. The essentials: as §3
The test system of a further assay is Es-2. Described as above. To be noted: Gynecologic cancer cell panel viability, ATPlite luminescence, 48 h; series mostly up to 57.5 µM. The essentials:
as §3

The subject of a further assay is HeLa. The assay is described as above. The conditions noted are these: Gynecologic cancer cell panel viability, ATPlite luminescence, 48 h; series mostly up to 57.5 µM. The essentials: as §3
In assay [2] the test system is NIH3T3. Description: qHTS assay to identify novel small-molecules to repurpose for Merkel cell carcinoma treatment (AID 1296009). Further: nearly all actives have a fitted effect of over 60% in size. Further: potency means the concentration at half of the fitted maximal effect. The conditions noted are these: MCC and control cell lines, CellTiter-Glo viability, 72 h; at 44.8 µM (top of the series). The essentials: as §2

Structures are written as SMILES. Where “and” joins values, the source holds several entries; their conditions need not be identical. Identical values can stand only once. Results filed as inconclusive are left out. Values without a mark were called inactive. Calls of active or inactive are those of the source. The call rests on the fitted dose curve; in most records, active means well fitted curve in the direction sought with a large enough effect; inconclusive means small, poorly fitted or top-dose-only effect, or another doubt; inactive means no such curve, though single readings can be large; an effect the other way counts as inactive or inconclusive.

For the compound `Nc1nc(N)c(-c2ccccc2)s1`, the Potency result in the assay with W2, with MCC-13, in the assay with MCC-26, with MKL-1, in the assay with MKL-2 and in the assay on UISO was “inactive” in each case. For the same compound, the Potency result in the assay with WaGa, in the assay on C33A, in the assay on CAOV3, in the assay on CASKI, in the assay with Es-2 and with HeLa was “inactive” in each case. Also, the max response was -1.75% in the assay on HEK293, -10.8% in the assay with HaCat, -0.967% in the assay on KB-3-1 and 2.51% with NIH3T3 [1].

Consider `CCO[C@@H]1O[C@H](C(COCc2ccccc2)OCc2ccccc2)[C@H](OCc2ccccc2)[C@H]1O` (some centres not stated), for which the values for the Potency in the assay with HEK293 and in the assay on WaGa were 16.8 µM (active) and 26.6 µM (active), respectively. In the assay with KB-3-1, the max response was -15.4%. Also, the Potency entry in the assay with MCC-13, in the assay with MCC-26, in the assay with MKL-1, with C33A and in the assay with CASKI was “inactive” in each case.

On to `NC(N)=NCc1cccc(I)c1`, for which, in the assay with W2, the Potency entry is “inactive”. Further, the max response with KB-3-1 was 1.64% and -6.45%.

For the compound `Nc1ccc(S(=O)(=O)Nc2cnc3ccccc3n2)cc1`, the Potency result in the assay on W2, with MCC-13, with MCC-26, with MKL-1, with MKL-2 and in the assay on UISO was “inactive” in each case. In addition, the Potency result with WaGa, in the assay on C33A, in the assay on CAOV3, in the assay with CASKI, in the assay with Es-2 and in the assay on HeLa was “inactive” in each case. For the same compound, the max response in the assay on HEK293 is 1.95%; in the assay with HaCat it was -4.06%; in the assay on KB-3-1, -10.8%. Besides, the compound was called inactive with NIH3T3 [1] and in the assay with NIH3T3 [2].

Take `CN(Cc1ccc(C(C)(C)C)cc1)Cc1cccc2ccccc12`: the Potency with W2 is 9.53 µM (active). Besides, the max response in the assay on KB-3-1 was -4.26% and -7.03%; with NIH3T3 [1], -14%. Moreover, the Potency result with MCC-13, in the assay on MCC-26, in the assay on MKL-1, in the assay on MKL-2, in the assay on UISO and with WaGa was “inactive” in each case. The Potency entry in the assay with C33A, with CAOV3, with CASKI, with Es-2 and with HeLa was “inactive” in each case.

In the case of `CN1CCC[C@@H]1CCO[C@](C)(c1ccccc1)c1ccc(Cl)cc1`, the Potency in the assay with W2 was 13.5 µM (active); in the assay with HEK293 it was 15 µM (active); in the assay on HaCat, 26.6 µM (active); in the assay with MKL-1 it was 23.7 µM (active); with MKL-2, 9.44 µM (active); in the assay with UISO it was 21.1 µM (active). Besides, in the assay with KB-3-1, the max response was -2.14%. Further, the Potency entry in the assay with MCC-26 and in the assay on HeLa was “inactive” each time.

As to `CCN(CC)CCNC(=O)COc1ccc(OC)cc1`, the max response was 4.77% in the assay on HEK293, 7.84% in the assay with KB-3-1 and -6.7% with NIH3T3 [1]. The Potency entry with MCC-13, in the assay on MCC-26, in the assay on MKL-1, in the assay on MKL-2, in the assay on UISO and with WaGa was “inactive” throughout. Also, the Potency result in the assay on C33A, in the assay with CAOV3, in the assay with CASKI, in the assay on Es-2 and in the assay on HeLa was “inactive” throughout.

On to `CC(=O)NO`, for which the Potency entry with W2, with MCC-13, in the assay on MCC-26, in the assay on MKL-1, with MKL-2 and in the assay with UISO was “inactive” throughout. Moreover, the Potency entry with WaGa, in the assay on C33A, in the assay on CAOV3, with CASKI, in the assay with Es-2 and in the assay with HeLa was “inactive” throughout. The max response was 1.75% with HEK293, -61% in the assay with HaCat, 15.6% in the assay with KB-3-1 and 2.47% in the assay on NIH3T3 [1].

On to `CCc1nn(CCCN2CCN(c3cccc(Cl)c3)CC2)c(=O)n1CCOc1ccccc1`, for which, in the assay on KB-3-1, the max response was 3.08% and -5.51%. For the same compound, the Potency result with MCC-13, in the assay on C33A, in the assay on CAOV3, in the assay on CASKI and in the assay on Es-2 was “inactive” throughout.
